Some targets named below: ALX4 (Homo sapiens, UniProt Q9H161 200-286, Q225E); HESX1 (Homo sapiens, UniProt Q9UBX0 95-180, F115L); HOXA4 (Homo sapiens, UniProt Q00056 201-287, W262F).
Common to all, as to experiment: PBM; 200 nM protein, PBS
What all share (conditions): dsDNA, one strand shown

In test [1] the target is T1, VENTX (Homo sapiens, UniProt O95231 78-163, R121Q).
T1 sequence: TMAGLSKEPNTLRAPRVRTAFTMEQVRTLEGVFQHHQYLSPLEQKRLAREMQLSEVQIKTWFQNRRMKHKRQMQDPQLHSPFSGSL

The next test concerns the target T2, NKX2-6 (Homo sapiens, UniProt A6NCS4 118-204).
T2 sequence: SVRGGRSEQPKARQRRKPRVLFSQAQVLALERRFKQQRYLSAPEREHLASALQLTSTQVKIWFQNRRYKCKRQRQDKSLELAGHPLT

The target in test [2] is T3, VENTX (Homo sapiens, UniProt O95231 78-163, Y115F).
T3 sequence: T1 sequence with Y38F, Q44R

Test [3] has as its target HOXB9 (Homo sapiens, UniProt P17482 171-250, T197M).
The target in test [4] is HOXC9 (Homo sapiens, UniProt P31274 178-260, K195R).
The target of test [5] is HOXC10 (Homo sapiens, UniProt Q9NYD6 254-340).
Test [6] deals with HOXA2 (Homo sapiens, UniProt O43364 129-215, R185T).
In test [7] the target is HOXB9 (Homo sapiens, UniProt P17482 171-250).
For test [8], the target named is HOXC9 (Homo sapiens, UniProt P31274 178-260).
In test [9] the target is HOXD13 (Homo sapiens, UniProt P35453 263-343, T313R).
Test [10] has as its target HOXC9 (Homo sapiens, UniProt P31274 178-260, R193K).
The target of test [11] is HOXA2 (Homo sapiens, UniProt O43364 129-215, R185K).
Test [12] concerns the target HOXD13 (Homo sapiens, UniProt P35453 263-343).
Test [13] has as its target HOXC10 (Homo sapiens, UniProt Q9NYD6 254-340, K271E).
The target in test [14] is HOXD13 (Homo sapiens, UniProt P35453 263-343, T313A).
The target of test [15] is HOXB9 (Homo sapiens, UniProt P17482 171-250, R186Q).
Test [16] addresses HOXC9 (Homo sapiens, UniProt P31274 178-260, R222W).
Test [17] concerns the target HOXA2 (Homo sapiens, UniProt O43364 129-215, Y150S).
Test [18] deals with HOXA2 (Homo sapiens, UniProt O43364 129-215).
In test [19] the target is T4, SIX6 (Homo sapiens, UniProt O95475 114-200, L167I).
T4 sequence: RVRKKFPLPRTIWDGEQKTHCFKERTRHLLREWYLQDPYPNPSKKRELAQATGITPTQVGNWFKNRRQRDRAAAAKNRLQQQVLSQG

For test [20], the target named is T5, SIX6 (Homo sapiens, UniProt O95475 114-200, L143V).
T5 sequence: T4 sequence with L30V, I54L

Test [21] has as its target T6, SIX6 (Homo sapiens, UniProt O95475 114-200, H141N).
T6 sequence: T4 sequence with H28N, I54L

Test [22] has as its target T7, SIX6 (Homo sapiens, UniProt O95475 114-200, T165P).
T7 sequence: T4 sequence with T52P, I54L

Test [23] deals with T8, SIX6 (Homo sapiens, UniProt O95475 114-200, L167M).
T8 sequence: T4 sequence with I54M

Test [24] addresses T9, SIX6 (Homo sapiens, UniProt O95475 114-200, L143M).
T9 sequence: T4 sequence with L30M, I54L

The target in test [25] is T10, SIX6 (Homo sapiens, UniProt O95475 114-200, L143I).
T10 sequence: T4 sequence with L30I, I54L

Test [26] has as its target T11, SIX6 (Homo sapiens, UniProt O95475 114-200, T165G).
T11 sequence: T4 sequence with T52G, I54L

Test [27] addresses T12, SIX6 (Homo sapiens, UniProt O95475 114-200, T139Q).
T12 sequence: T4 sequence with T26Q, I54L

Test [28] has as its target T13, SIX6 (Homo sapiens, UniProt O95475 114-200, T165A).
T13 sequence: T4 sequence with T52A, I54L

In test [29] the target is T14, SIX6 (Homo sapiens, UniProt O95475 114-200, L167V).
T14 sequence: T4 sequence with I54V

For test [30], the target named is T15, SIX6 (Homo sapiens, UniProt O95475 114-200).
T15 sequence: T4 sequence with I54L

For test [31], the target named is T16, SIX6 (Homo sapiens, UniProt O95475 114-200, T165I).
T16 sequence: T4 sequence with T52I, I54L

Test [32] concerns the target HOXA7 (Homo sapiens, UniProt P31268 116-202).
Test [33] concerns the target T17, PAX4 (Homo sapiens, UniProt O43316 9-242, R200K).
T17 sequence: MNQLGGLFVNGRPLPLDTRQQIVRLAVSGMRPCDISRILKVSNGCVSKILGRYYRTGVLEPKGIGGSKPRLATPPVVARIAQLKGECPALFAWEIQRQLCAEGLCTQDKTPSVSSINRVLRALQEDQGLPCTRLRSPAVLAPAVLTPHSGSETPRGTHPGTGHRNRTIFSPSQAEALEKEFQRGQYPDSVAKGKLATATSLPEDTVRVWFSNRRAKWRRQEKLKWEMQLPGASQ

In test [34] the target is PRRX1 (Homo sapiens, UniProt P54821 80-166, F113S).
Test [35] addresses T18, PAX4 (Homo sapiens, UniProt O43316 9-242).
T18 sequence: T17 sequence with K192R

The target of test [36] is HOXB6 (Homo sapiens, UniProt P17509 132-218, K202E).
Test [37] concerns the target T19, PAX4 (Homo sapiens, UniProt O43316 9-242, R200Q).
T19 sequence: T17 sequence with K192Q

Test [38] addresses T20, PAX4 (Homo sapiens, UniProt O43316 9-242, F177V).
T20 sequence: T17 sequence with F169V, K192R

For test [39], the target named is T21, PAX4 (Homo sapiens, UniProt O43316 9-242, F177Y).
T21 sequence: T17 sequence with F169Y, K192R

For test [40], the target named is T22, PAX4 (Homo sapiens, UniProt O43316 9-242, R227W).
T22 sequence: T17 sequence with K192R, R219W

In test [41] the target is HOXA7 (Homo sapiens, UniProt P31268 116-202, W177C).
Test [42] addresses PRRX1 (Homo sapiens, UniProt P54821 80-166).
The target of test [43] is HOXB6 (Homo sapiens, UniProt P17509 132-218).

Positions count from the first letter of the chain named.

Chain of HOXB9 (Homo sapiens, UniProt P17482 171-250, T197M) (P17482 171-250 T197M): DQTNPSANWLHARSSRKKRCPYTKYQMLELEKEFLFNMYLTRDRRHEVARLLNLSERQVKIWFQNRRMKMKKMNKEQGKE
Chain of HOXC10 (Homo sapiens, UniProt Q9NYD6 254-340, K271E) (Q9NYD6 254-340 K271E): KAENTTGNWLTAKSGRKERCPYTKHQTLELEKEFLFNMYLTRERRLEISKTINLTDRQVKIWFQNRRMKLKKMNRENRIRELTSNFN
Chain of HOXB9 (Homo sapiens, UniProt P17482 171-250, R186Q) (P17482 171-250 R186Q): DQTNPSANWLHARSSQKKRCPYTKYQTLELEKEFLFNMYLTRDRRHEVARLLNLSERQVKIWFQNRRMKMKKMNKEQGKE
Chain of HOXC9 (Homo sapiens, UniProt P31274 178-260, K195R) (P31274 178-260 K195R): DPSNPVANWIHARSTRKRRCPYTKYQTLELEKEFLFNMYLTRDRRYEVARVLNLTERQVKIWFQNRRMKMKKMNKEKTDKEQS
Chain of HOXC9 (Homo sapiens, UniProt P31274 178-260, R222W) (P31274 178-260 R222W): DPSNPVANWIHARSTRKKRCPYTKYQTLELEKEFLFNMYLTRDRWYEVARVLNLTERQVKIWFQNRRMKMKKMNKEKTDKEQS
Chain of HOXB9 (Homo sapiens, UniProt P17482 171-250) (P17482 171-250): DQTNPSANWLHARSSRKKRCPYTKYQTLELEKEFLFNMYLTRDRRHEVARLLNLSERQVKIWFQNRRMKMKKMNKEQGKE
Chain of HOXA2 (Homo sapiens, UniProt O43364 129-215, R185T) (O43364 129-215 R185T): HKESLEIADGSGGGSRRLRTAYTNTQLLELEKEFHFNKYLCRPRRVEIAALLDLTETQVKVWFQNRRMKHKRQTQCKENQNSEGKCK
Chain of HOXA7 (Homo sapiens, UniProt P31268 116-202, W177C) (P31268 116-202 W177C): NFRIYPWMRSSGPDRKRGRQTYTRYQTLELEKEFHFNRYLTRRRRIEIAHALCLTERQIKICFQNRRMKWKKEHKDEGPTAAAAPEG
Chain of HOXD13 (Homo sapiens, UniProt P35453 263-343) (P35453 263-343): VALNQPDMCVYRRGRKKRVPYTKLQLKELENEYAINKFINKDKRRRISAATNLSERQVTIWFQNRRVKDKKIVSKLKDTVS
Chain of HOXC10 (Homo sapiens, UniProt Q9NYD6 254-340) (Q9NYD6 254-340): as the sequence (Q9NYD6 254-340 K271E) above, with E18K counted along it
Chain of HOXA4 (Q00056 201-287 W262F): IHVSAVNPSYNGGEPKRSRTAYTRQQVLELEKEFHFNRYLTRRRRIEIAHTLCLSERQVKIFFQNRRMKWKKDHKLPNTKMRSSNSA
Chain of HOXB6 (Homo sapiens, UniProt P17509 132-218) (P17509 132-218): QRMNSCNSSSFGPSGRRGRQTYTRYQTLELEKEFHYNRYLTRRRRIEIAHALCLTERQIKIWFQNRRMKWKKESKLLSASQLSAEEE
Chain of HOXB6 (Homo sapiens, UniProt P17509 132-218, K202E) (P17509 132-218 K202E): as the sequence (P17509 132-218) above, with K71E counted along it
Chain of HOXA2 (Homo sapiens, UniProt O43364 129-215, Y150S) (O43364 129-215 Y150S): as the sequence (O43364 129-215 R185T) above, with Y22S, T57R counted along it
Chain of HOXA2 (Homo sapiens, UniProt O43364 129-215, R185K) (O43364 129-215 R185K): as the sequence (O43364 129-215 R185T) above, with T57K counted along it
Chain of HOXD13 (Homo sapiens, UniProt P35453 263-343, T313A) (P35453 263-343 T313A): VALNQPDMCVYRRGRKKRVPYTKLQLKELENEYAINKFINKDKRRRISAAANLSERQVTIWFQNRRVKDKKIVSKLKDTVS
Chain of HOXD13 (Homo sapiens, UniProt P35453 263-343, T313R) (P35453 263-343 T313R): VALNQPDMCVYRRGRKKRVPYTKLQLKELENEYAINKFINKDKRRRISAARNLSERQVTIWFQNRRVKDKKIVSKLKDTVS
Chain of HOXA2 (Homo sapiens, UniProt O43364 129-215) (O43364 129-215): as the sequence (O43364 129-215 R185T) above, with T57R counted along it
Chain of HOXA7 (Homo sapiens, UniProt P31268 116-202) (P31268 116-202): as the sequence (P31268 116-202 W177C) above, with C62W counted along it
Chain of HOXC9 (Homo sapiens, UniProt P31274 178-260) (P31274 178-260): as the sequence (P31274 178-260 R222W) above, with W45R counted along it
Chain of PRRX1 (Homo sapiens, UniProt P54821 80-166, F113S) (P54821 80-166 F113S): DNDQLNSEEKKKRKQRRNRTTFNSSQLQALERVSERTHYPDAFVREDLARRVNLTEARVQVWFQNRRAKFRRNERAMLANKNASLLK
Chain of HESX1 (Q9UBX0 95-180 F115L): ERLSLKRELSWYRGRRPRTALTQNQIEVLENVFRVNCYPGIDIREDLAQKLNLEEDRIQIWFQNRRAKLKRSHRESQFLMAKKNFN
Chain of ALX4 (Q9H161 200-286 Q225E): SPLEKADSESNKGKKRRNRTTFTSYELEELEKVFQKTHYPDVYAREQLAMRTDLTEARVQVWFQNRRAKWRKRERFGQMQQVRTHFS
Chain of PRRX1 (Homo sapiens, UniProt P54821 80-166) (P54821 80-166): as the sequence (P54821 80-166 F113S) above, with S34F counted along it
Chain of HOXC9 (Homo sapiens, UniProt P31274 178-260, R193K) (P31274 178-260 R193K): as the sequence (P31274 178-260 R222W) above, with R16K, W45R counted along it

Regarding ACGATTAT, the binding signal in the test with VENTX [1] was 10.5 upbm affinity estimate (log intensity, higher = more binding, comparable within an allelic series); in the test with NKX2-6, 10.7 upbm affinity estimate (log intensity, higher = more binding, comparable within an allelic series).
On to AACCGATT, for which the binding signal with VENTX [1] is 10.1 upbm affinity estimate (log intensity, higher = more binding, comparable within an allelic series); in the test with VENTX [2], 10.3 upbm affinity estimate (log intensity, higher = more binding, comparable within an allelic series).
CAATAAAC: the binding signal with HOXB9 [3] was 9.69 upbm affinity estimate (log intensity, higher = more binding, comparable within an allelic series); with HOXC9 [4], 12.5 upbm affinity estimate (log intensity, higher = more binding, comparable within an allelic series); with HOXC10 [5], 12.2 upbm affinity estimate (log intensity, higher = more binding, comparable within an allelic series); in the test with ALX4, 10.6 upbm affinity estimate (log intensity, higher = more binding, comparable within an allelic series); with HOXA2 [6], 9.38 upbm affinity estimate (log intensity, higher = more binding, comparable within an allelic series); in the test with HOXB9 [7], 11.8 upbm affinity estimate (log intensity, higher = more binding, comparable within an allelic series). The binding signal in the test with HOXC9 [8] was 12.7 upbm affinity estimate (log intensity, higher = more binding, comparable within an allelic series); in the test with HOXD13 [9] it was 10.9 upbm affinity estimate (log intensity, higher = more binding, comparable within an allelic series); with HOXC9 [10] it was 12.5 upbm affinity estimate (log intensity, higher = more binding, comparable within an allelic series); with HOXA2 [11], 11.7 upbm affinity estimate (log intensity, higher = more binding, comparable within an allelic series); in the test with HOXD13 [12], 12.2 upbm affinity estimate (log intensity, higher = more binding, comparable within an allelic series); in the test with HOXC10 [13], 11.4 upbm affinity estimate (log intensity, higher = more binding, comparable within an allelic series). In addition, the binding signal in the test with HOXD13 [14] is 11.9 upbm affinity estimate (log intensity, higher = more binding, comparable within an allelic series); with HOXB9 [15] it was 11.5 upbm affinity estimate (log intensity, higher = more binding, comparable within an allelic series); with HOXC9 [16], 11.1 upbm affinity estimate (log intensity, higher = more binding, comparable within an allelic series); in the test with HOXA2 [17] it was 10.7 upbm affinity estimate (log intensity, higher = more binding, comparable within an allelic series); in the test with HOXA2 [18], 9.11 upbm affinity estimate (log intensity, higher = more binding, comparable within an allelic series).
Consider CAGCTGCG, for which the binding signal is 8.53 upbm affinity estimate (log intensity, higher = more binding, comparable within an allelic series) with HOXB9 [3]; 9.16 upbm affinity estimate (log intensity, higher = more binding, comparable within an allelic series) with SIX6 [19]; 9.03 upbm affinity estimate (log intensity, higher = more binding, comparable within an allelic series) with SIX6 [20]; 9.09 upbm affinity estimate (log intensity, higher = more binding, comparable within an allelic series) with SIX6 [21]; 9 upbm affinity estimate (log intensity, higher = more binding, comparable within an allelic series) in the test with SIX6 [22]; 9.04 upbm affinity estimate (log intensity, higher = more binding, comparable within an allelic series) with SIX6 [23]. Besides, the binding signal in the test with SIX6 [24] is 9.22 upbm affinity estimate (log intensity, higher = more binding, comparable within an allelic series); with SIX6 [25], 9.01 upbm affinity estimate (log intensity, higher = more binding, comparable within an allelic series); with SIX6 [26] it was 9.19 upbm affinity estimate (log intensity, higher = more binding, comparable within an allelic series); in the test with HOXB9 [7], 8.16 upbm affinity estimate (log intensity, higher = more binding, comparable within an allelic series); with SIX6 [27], 9.25 upbm affinity estimate (log intensity, higher = more binding, comparable within an allelic series); in the test with SIX6 [28] it was 9.08 upbm affinity estimate (log intensity, higher = more binding, comparable within an allelic series). The binding signal in the test with SIX6 [29] was 9.05 upbm affinity estimate (log intensity, higher = more binding, comparable within an allelic series); with SIX6 [30] it was 9.08 upbm affinity estimate (log intensity, higher = more binding, comparable within an allelic series); with SIX6 [31], 9.09 upbm affinity estimate (log intensity, higher = more binding, comparable within an allelic series); with HOXB9 [15], 8.31 upbm affinity estimate (log intensity, higher = more binding, comparable within an allelic series).
Regarding ATTATAAT, the binding signal with HOXB9 [3] was 10.2 upbm affinity estimate (log intensity, higher = more binding, comparable within an allelic series); with HOXC9 [4], 12.5 upbm affinity estimate (log intensity, higher = more binding, comparable within an allelic series); with HOXA7 [32] it was 11.3 upbm affinity estimate (log intensity, higher = more binding, comparable within an allelic series); in the test with PAX4 [33], 11.8 upbm affinity estimate (log intensity, higher = more binding, comparable within an allelic series); in the test with PRRX1 [34] it was 11.3 upbm affinity estimate (log intensity, higher = more binding, comparable within an allelic series); in the test with PAX4 [35], 12.2 upbm affinity estimate (log intensity, higher = more binding, comparable within an allelic series). Besides, the binding signal is 10.1 upbm affinity estimate (log intensity, higher = more binding, comparable within an allelic series) in the test with HOXB6 [36]; 12 upbm affinity estimate (log intensity, higher = more binding, comparable within an allelic series) with PAX4 [37]; 10.8 upbm affinity estimate (log intensity, higher = more binding, comparable within an allelic series) with PAX4 [38]; 11.8 upbm affinity estimate (log intensity, higher = more binding, comparable within an allelic series) in the test with HOXC10 [13]; 11.1 upbm affinity estimate (log intensity, higher = more binding, comparable within an allelic series) in the test with PAX4 [39]; 11.1 upbm affinity estimate (log intensity, higher = more binding, comparable within an allelic series) with HOXC9 [16]. The binding signal with HESX1 is 7.83 upbm affinity estimate (log intensity, higher = more binding, comparable within an allelic series); with PAX4 [40], 11 upbm affinity estimate (log intensity, higher = more binding, comparable within an allelic series); with HOXA7 [41] it was 8.94 upbm affinity estimate (log intensity, higher = more binding, comparable within an allelic series); in the test with HOXA4, 11.4 upbm affinity estimate (log intensity, higher = more binding, comparable within an allelic series); with PRRX1 [42], 13.3 upbm affinity estimate (log intensity, higher = more binding, comparable within an allelic series); with HOXB6 [43], 11.8 upbm affinity estimate (log intensity, higher = more binding, comparable within an allelic series).

For the origin of these results see publication PMC11006913.
